This is part of a sample that, as a whole, favours compounds with a hit. Of some 83,000 tested, about 20% had one in any assay.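 Single-concentration screen, 48 h exposure, 96-well plates. Endpoint: percent growth. Below 10 = active.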 A number with no mark means an inactive call. Activity calls are given as the source filed them.
Columns and labels:
Test in all cases: NCI-60 one-dose screen, 48 h (100 = growth as untreated, 0 = no growth, -100 = all killed)
Conditions in all cases: 10 µM unless noted
NCI-H23 lung = tested on: NCI-H23 lung
NCI-H322M lung = tested on: NCI-H322M lung
HOP-62 NSCLC = tested on: HOP-62 NSCLC
NCI-H460 lung = tested on: NCI-H460 lung
HOP-92 NSCLC = tested on: HOP-92 NSCLC
NCI-H522 lung = tested on: NCI-H522 lung
A549/ATCC NSCLC = tested on: A549/ATCC NSCLC
786-0 renal = tested on: 786-0 renal
COLO 205 colon = tested on: COLO 205 colon
DU-145 prostate = tested on: DU-145 prostate
K-562 leukemia = tested on: K-562 leukemia
MALME-3M melanoma = tested on: MALME-3M melanoma
MDA-MB-231 breast = tested on: MDA-MB-231 breast
RXF 393 renal = tested on: RXF 393 renal
SF-268 CNS = tested on: SF-268 CNS
SF-295 CNS = tested on: SF-295 CNS
SF-539 CNS = tested on: SF-539 CNS
UACC-257 melanoma = tested on: UACC-257 melanoma
M14 melanoma = tested on: M14 melanoma

| SMILES | growth (NCI-H23 lung) | growth (NCI-H322M lung) | growth (HOP-62 NSCLC) | growth (NCI-H460 lung) | growth (HOP-92 NSCLC) | growth (NCI-H522 lung) | growth (A549/ATCC NSCLC) | growth (786-0 renal) | growth (COLO 205 colon) | growth (DU-145 prostate) | growth (K-562 leukemia) | growth (MALME-3M melanoma) | growth (MDA-MB-231 breast) | growth (RXF 393 renal) | growth (SF-268 CNS) | growth (SF-295 CNS) | growth (SF-539 CNS) | growth (UACC-257 melanoma) | growth (M14 melanoma) |
| --- | --- | --- | --- | --- | --- | --- | --- | --- | --- | --- | --- | --- | --- | --- | --- | --- | --- | --- | --- |
| O=C(Cn1nnc2ccccc21)Nc1ccc(-c2nc3ccccc3s2)cc1 | 80.7% | 103% | 101% | 83% | 73.1% | 79.3% | 93.6% | 95% | 105% | 74% | 55.2% | 96.9% | 94.7% | 99.9% | 92.4% | 84.7% | 71.2% | 94.5% | 90.6% |
| O=C1OCC2=C1C(c1cccc(C(F)(F)F)c1)c1cc3c(cc1N2CCO)OCO3 (configuration not stated) | 29.5% | 42.4% | 33% | 13% | 51.4% | 16.1% | 28.9% | 28.5% | -2.39% (active) | 10.7% | 9.02% (active) | 63.9% | 44% | 1.92% (active) | 47.6% | -2.78% (active) | -3.02% (active) | 74.2% | 2.33% (active) |
| CN1CCN(c2ccc(NC(=O)c3cncnc3Nc3ccc4c(ccn4Cc4cccc(F)c4)c3)cc2)CC1 | 72.6% | 92.9% | 8.44% (active) | 30.7% | 59.9% | 75.6% | 43.2% | -38.4% (active) | -34% (active) | 54% | 2.74% (active) | -82.6% (active) | 11.9% | 31% | 71% | 80.8% | 45% | 65.4% | -59.3% (active) |
| Cn1cc(-c2ccc3cc(-c4ccc(CC(=O)Nc5cc(C(C)(C)C)on5)cc4)cnc3c2)cn1 | 46.1% | 16.5% | 44.4% | -3.39% (active) | 50.9% | 17.2% | 16.5% | -92.6% (active) | 35.3% | 22.1% | 5.03% (active) | -15.8% (active) | 11.4% | -0.246% (active) | 15.7% | 29.7% | 20.4% | 5.83% (active) | 0.0609% (active) |
| COc1ccc(NC(=O)c2ccc(C(=O)Nc3ccc(OC)cc3OC)cc2)c(OC)c1 | 75.3% | 91.3% | 33.6% | 95.9% | -19.3% (active) | 76.4% | 85% | 51.2% | 115% | 94.6% | 110% | 84.5% | 53.1% | 40.5% | 29.7% | 57.3% | 35.8% | 90.6% | 79.8% |
| Cc1ccccc1CNc1c2ccccc2nc2ccccc12 | 23.4% | 29% | 28.1% | 6.94% (active) | -1.03% (active) | 50% | 19.7% | 24.3% | -18.5% (active) | 30.6% | 5.04% (active) | 15.2% | 39.9% | 7.78% (active) | 42.9% | 29.5% | 3.3% (active) | 32.7% | 13.1% |
| CO[C@H](C(=O)[C@@H](O)[C@@H](C)O)[C@@H]1Cc2cc3cc(O[C@H]4C[C@@H](O[C@H]5C[C@@H](O)[C@H](O)C(C)O5)[C@H](O)C(C)O4)c(C)c(O)c3c(O)c2C(=O)[C@H]1O[C@H]1C[C@@H](O[C@H]2C[C@@H](O[C@H]3C[C@@H](OC)[C@H](O)C(C)O3)[C@@H](O)C(C)O2)C(O)(O)C(C)O1 (some centres not stated) | 7.35% (active) | 9.68% (active) | -3.61% (active) | 9.9% (active) | 9.37% (active) | -20.2% (active) | 3.64% (active) | 11.2% | -80% (active) | 19.5% | 12.1% | -36.8% (active) | 5.02% (active) | -57.9% (active) | 26.3% | 12.4% | -0.417% (active) | -20.5% (active) | 11.1% |
| COc1cc2c(cc1O)[C@@]1(C)[C@H](c3ccccc3Br)OC(=O)N1CC2 | 94.3% | 116% | 97.3% | 96.5% | 82.8% | 75.5% | 79.6% | 104% | 117% | 101% | 75% | 83.1% | 95.6% | 99.5% | 94.7% | 102% | 95.1% | 83.5% | 88.3% |
| O=C(NCc1ccc2c(c1)OCO2)NCC1CCCC(CNC(=O)NCc2ccc3c(c2)OCO3)C1 (configuration not stated) | 99.7% | 108% | 102% | 101% | 103% | 89.4% | 96.9% | 97.6% | 119% | 108% | 95.3% | 108% | 96.4% | 106% | 97.7% | 101% | 103% | 104% | 109% |
| Cn1c(/C=C/[N+](=O)[O-])cc2ccccc21 | -24.5% (active) | 105% | 76.7% | 62.7% | 84% | 70.5% | 48% | 75.7% | 12.5% | -8.11% (active) | 7.24% (active) | 91.4% | 63% | -97.1% (active) | 93.4% | 40.4% | -53.4% (active) | -5.1% (active) | -70.1% (active) |
| C=C1C(=O)O[C@H]2[C@H]1CC/C(COC(=O)c1cc3cc(F)ccc3[nH]1)=C\CC[C@@]1(C)O[C@@H]21 | -66.4% (active) | -35.7% (active) | -50.8% (active) | -59.2% (active) | -84.9% (active) | -68.9% (active) | -61.9% (active) | -89.6% (active) | -68.7% (active) | -93.1% (active) | 0.0225% (active) | -76.4% (active) | -70.1% (active) | -84.4% (active) | -71.2% (active) | 33% | -87% (active) | -79.5% (active) | -75.9% (active) |
| CC(C(=O)O)n1c(O)c(C=Nc2cccnc2)sc1=S (configuration not stated) | 99.1% | 93.1% | 89.5% | 100% | 86% | 89.2% | 92.4% | 95.5% | 107% | 97% | 89% | 98.8% | 86.3% | 88.7% | 87.7% | 101% | 98.1% | 103% | 95.3% |
| Cc1ccc(N=Nc2c(N)nn(-c3ccccc3)c2N)cc1 | 6.74% (active) | 32.7% | 64% | 9.76% (active) | 86.2% | -11% (active) | 29.3% | 63.7% | 16.9% | 27.8% | 7.43% (active) | 39.3% | 54.4% | -0.509% (active) | 54.5% | 13.8% | 11.4% | 63.4% | -2.8% (active) |
| Cn1ccnc1C(=O)/C=C/c1ccc(C(=O)Nc2ccc(F)cc2)cc1 | 15.9% | 11% | 5.2% (active) | -44.5% (active) | 11.1% | 7.55% (active) | 10.8% | -35.2% (active) | 25.8% | 19.9% | 4.37% (active) | 66.4% | 18.7% | 5.96% (active) | 14.4% | 6.55% (active) | -40.1% (active) | 62.2% | 17.6% |
| O=C(Cn1cc(CN2C(=O)c3ccccc3S2(=O)=O)nn1)Nc1cccc(Cl)c1 | 97.1% | 99% | – | 111% | 105% | 93.9% | 111% | 115% | 114% | 109% | 103% | 99.6% | 115% | 106% | 99.4% | 115% | 110% | 113% | 100% |
| Cc1nn(-c2ccccc2)c(/N=C/N(C)C)c1/C=C/C(=O)c1ccc(Cl)cc1 | 96.9% | – | 93.2% | 103% | 78% | 78.4% | 108% | 103% | 110% | 122% | 59.6% | 90.1% | 77.2% | 97.8% | 118% | 106% | 101% | 119% | 94.7% |

Reference: PubChem BioAssay (NCI)
